Assay outcomes deposited in PubChem BioAssay by National Center for Advancing Translational Sciences (NCATS).
Sampled rows, rich in hits. Any-hit rate of the full collection: about 7.4%.
SMN2 splice up = qHTS Assay for Enhancers of SMN2 Splice Variant Expression; HEK293 SMN2-luciferase splicing reporter, luminescence, 30-36 h; Potency, µM (series often up to 46.1 µM), actives largely listed as activators; 210,000 compounds, 2.8% hits; further: nearly all actives have a fitted effect of over 55% in size
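HEK293 cells carry an SMN2 minigene-luciferase reporter in which exon 7 inclusion puts luciferase in frame. Cells were seeded at 2000 cells/well, attached for 10-12 hours, then exposed to compounds for 30-36 hours at 37C before ONE-Glo luminescence.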
Rab9 prom act = qHTS Assay for Rab9 Promoter Activators; Potency, µM (series often up to 9.22 µM), actives largely listed as activators; 320,000 compounds, 2.8% hits; Huh7 Rab9 promoter-luciferase reporter, luminescence, 24 h; AID 485297, 2010; further: nearly all actives have a fitted effect of over 60% in size
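Measured in stably transfected Huh7 cells bearing a Rab9 promoter–luciferase construct: 24 h compound treatment at 37 °C, followed by luminescence detection.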
NPC1 promoter act = qHTS Assay for NPC1 Promoter Activators; Potency, µM (series often up to 9.22 µM), actives largely listed as activators; Huh7 NPC1 promoter luciferase reporter, 24 h; AID 485313, 2010; 320,000 compounds, 2.4% hits; further: nearly all actives have a fitted effect of over 60% in size
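NPC1 promoter–luciferase Huh7 cells; 24 h compound; luminescence.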
ELG1 genotox = qHTS screen for small molecules that induce genotoxicity in human embryonic kidney (HEK293T) cells expressing luciferase-tagged ELG1; HEK293T ELG1-luciferase reporter, luminescence, 16 h; Potency, µM (titrated, usually from 46 µM), usual class: activators; 330,000 compounds, 1.3% hits; further: nearly all actives have a fitted effect of over 60% in size
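Cells (2,000/well) expressing the ELG1-luciferase fusion are dosed by pin tool and kept 16 hr at 37 °C, 5% CO2. Signal comes from ONE-Glo luciferase reagent after 30 min at room temperature.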
FLuc modulator = qHTS profiling assay for firefly luciferase inhibitor/activator using purifed enzyme and Km concentrations of substrates (counterscreen for miR-21 project); 360,000 compounds, 6.9% hits; purified FLuc, Km substrates, luminescence inhibition; Potency, µM (series often up to 57.5 µM), actives largely listed as inhibitors; AID 588342, 2011; further: nearly all actives have a fitted effect of over 55% in size
Target sequence (P08659 whole entry, looked up): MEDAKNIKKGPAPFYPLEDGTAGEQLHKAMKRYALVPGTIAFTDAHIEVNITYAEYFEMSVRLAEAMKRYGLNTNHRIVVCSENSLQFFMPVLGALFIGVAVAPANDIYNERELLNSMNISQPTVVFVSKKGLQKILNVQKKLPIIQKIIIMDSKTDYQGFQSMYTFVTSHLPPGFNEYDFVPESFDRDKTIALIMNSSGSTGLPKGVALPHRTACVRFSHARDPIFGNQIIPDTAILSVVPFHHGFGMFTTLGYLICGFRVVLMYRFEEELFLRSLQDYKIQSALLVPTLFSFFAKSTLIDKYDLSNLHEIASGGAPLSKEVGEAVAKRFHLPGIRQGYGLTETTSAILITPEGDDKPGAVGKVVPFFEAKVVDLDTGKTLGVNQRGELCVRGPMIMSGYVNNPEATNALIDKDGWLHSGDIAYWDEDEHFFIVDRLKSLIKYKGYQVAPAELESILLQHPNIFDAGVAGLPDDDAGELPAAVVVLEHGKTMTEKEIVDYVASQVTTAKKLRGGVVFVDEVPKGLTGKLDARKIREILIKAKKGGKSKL
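Purified P. pyralis luciferase (10nM final) with 10uM D-luciferin and 10uM ATP (Km levels) in 50mM Tris acetate pH 7.5, 10mM Mg acetate, 0.01% Tween-20, 0.05% BSA; qHTS 6-point titration, ~60 µM downward; luminescence read.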
A number is an active result; - = inactive; ? = inconclusive; . = no result given; [ ] = remark or other dose. The call rests on the fitted dose curve; in most records, active means well fitted curve in the direction sought with a large enough effect; inconclusive means small, poorly fitted or top-dose-only effect, or another doubt; inactive means no such curve, though single readings can be large; an effect the other way counts as inactive or inconclusive.

SMILES	SMN2 splice up	Rab9 prom act	NPC1 promoter act	ELG1 genotox	FLuc modulator
Cn1c(C(C#N)C(=O)c2ccco2)nc2ccccc21 (stereo unspecified)	-	-	-	-	17µM
Cn1c(=O)[nH]c2cc(-c3noc(-c4ccc(Br)cc4)n3)ccc21	.	.	.	.	-
CCCC(=O)N1CCN(c2nc3ccc(Cl)cc3s2)CC1	.	?	?	?	12µM
Nc1nc(CN2CCN(c3ccccc3F)CC2)nc(Nc2ccc3c(c2)OCCO3)n1	-	-	-	-	-
Cc1ccc(-n2ncc3c(SCC(=O)NNC(=O)C(C)C)ncnc32)cc1	.	-[1.84 µM]	-	-	7.6µM
COc1ccc2nc(NC(=S)NC(=O)c3ccco3)sc2c1	7.94µM	1µM	3.16µM	?	0.675µM
CC(C)c1ccc(Nc2c([N+](=O)[O-])c(=O)n(C)c3ccccc23)cc1	.	-	-	-	?
C/C(=N\Nc1nc(C)cc(-c2ccccc2)n1)c1ccc(O)cc1	.	-	-	-	4.3µM
CN(C(=O)c1ccc(NC(=O)Cc2ccc(NC(=O)C3CCCN(C(=O)C4CC4)C3)cc2)cc1)C1CC1 (stereo unspecified)	.	-	-	-	?
Fc1ccc(N/N=C/C=C/c2ccccc2)c(F)c1	?	?	?	?	27µM
CCc1ccc2oc(C(=O)Nc3cccnc3)c(C)c2c1	.	4µM	?	4.1µM	2.1µM
COc1cccc(OCc2cc(C(=O)N(C)C3CCOCC3)no2)c1	.	-	-	-	-
COc1ccc(C(=O)N2CCC3(CC2)CCN(c2cccc(-c4ccccc4)c2)CC3)cc1	-	.	.	.	.
Cc1ccc(C(=O)N/C(N)=N/c2nc3ccccc3o2)cc1	-	?	?	?	-
CN(C)CCOC(=O)CCCCCCCCC(=O)OCCN(C)C	.	-	-	-	-
CCOC(=O)N/N=C\c1ccccc1OC/C=C/c1ccccc1	.	-	?	?	4.3µM
CCCN1CCN(S(=O)(=O)c2ccc3c(c2)NC(=O)C(C)C(=O)N3)CC1 (stereo unspecified)	.	-	-	?	-
CC(=O)CSc1ncnc2c1cnn2-c1ccccc1	11µM	1.1µM	1.3µM	?	7.6µM
COc1ccc(O)c(C(=O)c2cnn(-c3ccc(Cl)cc3)c2)c1	.	-	-	-	17µM
CCN1CCN(c2ccc(N=Cc3ccc(O)cc3O)cc2)CC1	-	-	-	-	16.9µM
C/C=C/C(O)c1ccc2ccccc2c1 (stereo unspecified)	.	-	-	-	?
N/C(=N\OC(=O)c1cccc2ccccc12)c1ccccn1	.	?	?	10.3µM	1.2µM
Cc1ccc(NC(=O)c2ccco2)c([N+](=O)[O-])c1	22.4µM	2.82µM	2.82µM	?	?
Cn1c(CNC(=O)CSc2nc(-c3ccccc3F)nc3cc(=O)[nH]n23)nc2ccccc21	.	.	.	.	-
CCOc1ccc(N2CC(c3nc4ccccc4n3CCCOc3ccc(OC)cc3)CC2=O)cc1 (stereo unspecified)	-	.	.	.	24µM
SMILES	SMN2 splice up	Rab9 prom act	NPC1 promoter act	ELG1 genotox	FLuc modulator
Clc1ccccc1N=C1NN=C(c2cccs2)CS1	8.9µM	2µM	3.2µM	?	12µM
COc1cc(C(=O)Nc2ccc(O)cc2C(=O)O)ccc1OC(C)=O	.	-	-	-	12µM
O=C1C(=C2SCCCS2)CC/C1=C\c1ccc(F)cc1	-	?	?	?	0.067µM
CC(NC(=O)C1CCC(C(=O)NC(C)c2ccccc2)CC1)c1ccccc1 (stereo unspecified)	.	-	-	-	-
COc1ccc2nc(SCC(=O)NC(C)C)[nH]c2c1	-	-	-	-	-
C/C(=N\NC(=O)c1ccc(Cl)cc1)c1cccs1	3.5µM	0.32µM	0.56µM	2.3µM	2.7µM
Cc1ccc(NC(=O)C2=C(O)c3ccccc3N(C)S2(=O)=O)cc1	-	-	-	-	15µM
CCOc1cc(N2CCOCC2)c(OCC)cc1NC(=O)CSc1ncccc1C(=O)O	.	.	.	-	.
COC(=O)c1c(-c2ccccc2OC)sc2ccccc12	.	-	-	-	-
Cc1nn(-c2ccccc2)c(N)c1N=Nc1ccc2ccccc2c1	13µM	3.5µM	?	?	11µM
c1cncc(-c2nc3cc4ccccc4cc3[nH]2)c1	4µM	1.6µM	?	?	0.6µM
COCCn1c(=O)c(-c2cn(C)c3ccccc23)nc2cnc(Oc3ccc(OC)cc3)nc21	-	.	.	.	.
COc1ccc(NC(=O)c2coc3ccccc23)cc1OC	-	?	?	?	13µM
COC(=O)c1cc(-c2cccc(OC)c2)n[nH]1	?	-	-	-	?
Cn1c(C(C#N)C(=O)Cc2cccc3ccccc23)nc2ccccc21 (stereo unspecified)	-	-	-	-	-
Cc1nccc(-c2cc(-c3ccc(Cl)cc3Cl)no2)n1	.	1.1µM	1.4µM	?	2.4µM
COc1cc(C)ccc1OCCSc1nc2ccc(NC(=O)c3ccccc3F)cc2s1	.	.	.	.	-
Cc1cc(C(=O)CSc2nnc(-c3cccs3)o2)c(C)n1-c1ccccc1	-	-	-	-	6.7µM
O=S(=O)(c1ccc2c(c1)OCCO2)N1CCN(S(=O)(=O)c2ccc3c(c2)OCCO3)CC1	.	0.4µM	0.35µM	.	0.6µM
N#Cc1cc2cc3c(cc2nc1SCC(=O)N1CCCC1)OCCO3	.	?	?	-	-
CCc1ccc2nc3n[nH]c(N)c3cc2c1	?	2.82µM	?	13µM	4.78µM
CC(C)c1ccc(/C=C2\SC(=O)N(CC(=O)NCCCn3ccnc3)C2=O)cc1	.	3.5µM	?	?	0.6µM
NNc1nc2sc3c(c2c(=O)n1Cc1ccccc1)CCC3	.	-	-	-	6.7µM
COc1ccc(/C=C2\CCc3ccccc3C2=O)cc1O	.	-	-	3.7µM	0.34µM
CCOc1ccccc1N1CCN(C(=O)C2CSC3(C)CCC(=O)N23)CC1 (stereo unspecified)	.	-	-	-	-
SMILES	SMN2 splice up	Rab9 prom act	NPC1 promoter act	ELG1 genotox	FLuc modulator
Cc1ccccc1-c1nc2sc(C)c(C)c2c(=O)o1	.	-	-	-	7.57µM
CC1(c2ccccc2)CC(c2ccccc2)=Nc2ccccc2N1 (stereo unspecified)	.	-	-	-	-
N/C(=N\OC(=O)Cc1ccc(Cl)cc1)c1ccncc1	-	-	-	-	-
Cc1cc(C(=O)COC(=O)Cc2n[nH]c(=O)c3ccccc23)c(C)n1CC(F)(F)F	.	-	-	-	-
CCN(CC)CCSc1nnc2c3cc(C)ccc3n(Cc3ccccc3)c2n1	.	-	-	-	-
CCN1/C(=C\C(=S)Nc2ccccc2)Sc2ccccc21	?	2.8µM	?	?	13µM
COc1ccc(C(=O)Oc2cccc(/C=N/NC(N)=S)c2)cc1	?	-	-	-	12µM
COc1ccc2nc(NC(=O)c3sc4nc(C)cc(C)c4c3N)sc2c1	.	?	?	?	0.12µM
